Measured values taken from PubChem BioAssay AID1044 (The Scripps Research Institute Molecular Screening Center, 2008).
In all, about 16,000 compounds went through this assay and about 240 (1.5%) were called active. The sample holds actives, similar compounds and a random draw of the others, so the mix is not that of the screen. No stated cut-off is given here; in the data, active means activation above about 80%; inactive means the rest.

The molecules below were run against Sphingosine 1-phosphate receptor 1 (Homo sapiens) (UniProt P21453) (assay: activates the human S1P1 receptor (AID 1044)). Conditions: S1P1 agonist cell-based reporter assay; at 4.5 µM; stronger effect = higher value.
Sphingosine 1-phosphate receptor 1 (Homo sapiens), sequence (P21453 whole entry, looked up): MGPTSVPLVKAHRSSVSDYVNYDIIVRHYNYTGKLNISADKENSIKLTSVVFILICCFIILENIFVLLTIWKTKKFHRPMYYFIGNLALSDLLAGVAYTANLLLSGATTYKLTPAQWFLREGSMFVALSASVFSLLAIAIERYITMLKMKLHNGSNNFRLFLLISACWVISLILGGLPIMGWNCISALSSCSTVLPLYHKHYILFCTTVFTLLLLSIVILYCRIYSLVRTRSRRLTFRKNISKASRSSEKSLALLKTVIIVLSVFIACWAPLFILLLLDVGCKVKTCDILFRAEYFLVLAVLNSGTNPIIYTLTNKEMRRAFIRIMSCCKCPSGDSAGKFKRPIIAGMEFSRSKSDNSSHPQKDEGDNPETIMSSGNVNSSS

activation, inactive:
NC(N)=N/C(N)=N/c1nnc(C(F)(F)F)s1 -5%
O=C(Nc1ccc(F)cc1OC(F)(F)F)N1CCC(O)CC1 -2.84%
Cc1c(-c2cnc(NC(=O)c3ccccc3)s2)sc2ccc(Cl)cc12 7.33%
Fc1ccc(Oc2nc(Oc3ccc(F)cc3)nc(N3CCSCC3)n2)cc1 -33.1%
CSc1nc(N)n(-c2ccccc2)n1 5.77%
CNC(=O)NNC(=O)Cn1nnc(N2CCCCC2)n1 -5.59%
Cc1nc(C(=O)NNC(=S)Nc2ccccc2C(F)(F)F)cs1 -8.43%
Cc1ccc(Sc2cc(C)c(C)cc2N)c(C)c1 10.7%
CCOC(=O)C(NC(=O)c1ccco1)(Nc1cc(C)ccn1)C(F)(F)F (configuration not stated) -12.4%
COC(=O)C1=C(c2ccccc2)C(c2ccccc2)=C(C(=O)OC)C1=O 6.63%
O=C1CSC(=S)N1c1ccc(N2CCCCCC2)c(N2C(=O)CSC2=S)c1 0.84%
O=C(Nc1ccccc1)O/N=C1/CCCc2occc21 -2.45%
O=C(O)Cc1csc(NC(=O)CSc2nnnn2-c2ccc(O)cc2)n1 0.38%
CS/C(N)=N/N=C/c1cccs1 -0.53%
Nc1[nH]c(=O)nc2nc[nH]c12 -5.12%
O=S(=O)(O)Oc1c[nH]c2ccccc12 -5.88%
O=[N+]([O-])c1ccc(-c2nnnn2Cc2c(Cl)cccc2Cl)cc1 38.8%
CC1(C)CCc2cc(-c3ccnc(SCC(=O)c4ccccc4)n3)ccc2O1 -11.3%
CCCCNC(=O)OCCSCCS(=O)(=O)c1ccc(Cl)cc1 -12.4%
O=c1cc(-c2ccccc2)cc(-c2ccccc2)o1 -7.4%
Cc1nc2cc3c(cc2s1)OCO3 2.86%
COc1c(Br)cc(C#N)cc1Br -9.06%
CC1CC(NC(=O)/C(C#N)=C/c2ccc[nH]2)CC(C)(C)C1 (configuration not stated) -5.85%
C/C(=N\NC(N)=S)c1cc2cc(Cl)ccc2o1 7.17%
CNC(=O)c1ccccc1Sc1ccccc1C(=O)NC -10.2%
CCc1ccc(S(=O)(=O)Nc2ccc(C)c(NS(C)(=O)=O)c2)cc1 6.03%
O=C(NCCO)NCCSc1ccc(F)cc1 -13.1%
Cc1oc(-c2ccc(Cl)cc2)cc1C(=O)N1CCN(Cc2ccccc2)CC1 -6.1%
CCOC(=O)C(NC(=O)Nc1ccccc1)(Nc1ccccc1OC)C(F)(F)F (configuration not stated) 5.29%
OC(CN1CCN(c2ccc(C(F)(F)F)cn2)CC1)c1ccc2c(c1)OCCO2 (configuration not stated) 4.19%
COc1ccc(OC)c(CNC(=O)Cc2cccs2)c1 2.66%
Cc1nc(C(F)(F)F)ccc1NC(=O)/C=C\C(=O)O -31%
Cc1oc(-c2ccc(Cl)cc2)cc1C(=O)N1CCOCC1 6.2%
Cc1cc(Cl)ccc1NC(=S)NNC(=S)Nc1ccc(F)cc1 25.2%
NS(=O)(=O)c1ccc(Oc2c(Cl)cccc2[N+](=O)[O-])cc1 -8.03%
Cc1csc(/N=C/N(C)C)c1C#N -3.89%
O=S(=O)(Oc1cccc(C(F)(F)F)c1)c1cc(S(=O)(=O)c2ccccc2)cs1 4.61%
O=C(CCN1CCN(C(c2ccccc2)c2ccccc2)CC1)c1ccccc1 1.07%
Cc1noc(C)c1C(=O)N1CCOCC1 -1.85%
COc1ccc(NC(=S)Nc2ccc(OC)cc2)cc1 2.11%
O/N=C(\c1ccccc1)c1ccccn1 -7.69%
CCOC(=O)NC(=S)NC12CC3CC(CC(C3)C1)C2 -14.8%
N#Cc1ccc(OS(=O)(=O)c2cc(C(F)(F)F)cc(C(F)(F)F)c2)cc1 0.18%
CCO/N=C\c1nn(S(C)(=O)=O)cc1Br -3.43%
O=C(O)CC(CC(=O)Oc1ccccc1N1CCCCC1)c1ccccc1 (configuration not stated) -2.68%
O=C(NNc1ccc(C(F)(F)F)cn1)c1ccccc1Cl -0.55%
CC(C)c1ccc(NNS(=O)(=O)c2ccc(Cl)c(Cl)c2)cc1 -3.29%
O=C(NCc1cccnc1)c1ccccc1NC(=O)c1c(F)cccc1F 10.3%
CC1(C)c2ccccc2-n2c1cc(O)c(-c1ccccc1)c2=O -11.7%
COc1cc(NC(=O)COc2cc(Cl)c(Cl)cc2Cl)cc(OC)c1OC 22.5%
O=C(NCc1cc2ccccc2s1)C1CN(C(c2ccccc2)c2ccccc2)C1 -7.79%
COC(=O)c1cc(OC)c(OC)cc1NC(=O)c1ccccc1C(=O)O 14.4%
O=C1c2ccc3c4c(ccc(c24)C(=O)N1c1ccccc1)C(=O)N(c1ccccc1)C3=O -6.17%
CCOC(=O)c1c(-c2ccco2)csc1NC(=O)Nc1ccc(Cl)cc1 -5.82%
Cc1nn(S(=O)(=O)c2ccc(Cl)cc2)cc1-c1ccccc1 -1.3%
O=c1oc2c3ccccc3c3oc(=O)sc3c2s1 11%
CO/N=C(/C)c1ccc2c(c1)CCO2 -16.7%
COc1cc(CCN=Cc2ccccc2O)c([N+](=O)[O-])cc1OC -11.4%
O=C(Nc1ccc(Cl)cc1)c1csc(COc2ccc3nonc3c2)n1 -33.9%
CCOC(=O)Cc1csc(NC(NC(=O)OCC)(C(F)(F)F)C(F)(F)F)n1 -11.5%
COc1cccc2cc(C(=O)O)oc12 -0.93%
CC(=O)c1ccc(NC(=O)OC2CCSC2)cc1 (configuration not stated) -3.04%
O=c1oc2ccc(Cl)cc2cc1-c1ccc([N+](=O)[O-])cc1 -9.38%
c1ccc2c(c1)NC(C1Nc3ccccc3O1)O2 (configuration not stated) -3.26%
N/C(=N\O)c1ccc2nonc2c1 23.9%
CSC(C)C(=O)/C=C/N(C)C (configuration not stated) -15.9%
COc1ccc(C2CC(c3cccs3)=Nc3ccccc3S2)c(Cl)c1OC (configuration not stated) 1.73%
Cc1nc(-c2cccnc2)nc(N2CCCN(Cc3ccc(F)cc3)CC2)c1Cl -19.4%
Clc1ccc(-c2csc(-c3cnccn3)n2)s1 1.06%
CC(=O)Nc1ccc(F)cc1F -19.4%
O=C1c2ccccc2C(=O)N1CCCN1CCN(Cc2c(F)cccc2Cl)CC1 -0.27%
Cc1cc(CNC(=O)c2cc(C)n(C)n2)no1 0.51%
O=C(NCc1ccc(F)cc1F)c1cc(C(F)(F)F)cc(C(F)(F)F)c1 -5.72%
Cc1c(C(=O)Nc2ccccc2)sc2cc(C(C)(C)C)sc12 23.4%
CCCCc1c(COC)nc(-c2ccc(Cl)cc2)[nH]c1=O -10.5%
COC(=O)c1c(C(=O)OC)c2n(c1C)CCS2 10.2%
CCOC(=O)c1cc(C)nc(Sc2ccccc2NC(=O)Nc2ccc(Cl)cc2)c1C#N -5.59%
CCOC(=O)O/N=C(\N)c1ccc(Cl)cc1 3.02%
O=C(NCc1cccnc1)c1cnc2ccccc2n1 -2.22%
COC(=O)c1cc(S(=O)(=O)NCc2csc(-c3cccs3)n2)oc1C 4.78%
CSC(=Nc1ccccc1C(F)(F)F)N1CCCC1 62.5%
Cn1c(=O)c(C#N)cn(-c2ccccc2)c1=O -15.9%
OC1(C#Cc2ccccc2)CCN(Cc2ccccc2)CC1 -10.7%
N/C(=N\OC(=O)Nc1ccccc1)c1ccc(Oc2c(Cl)cncc2Cl)cc1 13.7%
CCOC(=O)Cc1nc(N)ncc1C(=O)OCC -10.1%
COC(OC)c1ccc(C#N)c(SCC(=O)Nc2ccc(C(F)(F)F)cc2)n1 -16.6%
N#Cc1cn(C2CCCCC2)c(=O)[nH]c1=O 15.6%
Cc1nnsc1-c1nnc(SCC(=O)c2ccc3c(c2)OCO3)n1C1CC1 0.92%
Cc1[nH]ncc1S(=O)(=O)c1ccc(Cl)cc1 2.45%
O=C1CC(c2ccccc2)C(=O)N1Cc1cccs1 (configuration not stated) 1.62%
CC(C)S(=O)(=O)c1cscc1N/C=C(/C#N)C(=O)c1cccs1 21.3%
CC(C)NC(=O)NNc1c(Cl)cncc1Cl 8.17%
CCOc1ccc(NC(=S)N2CCC(c3ccccc3OC)CC2)cc1 -5.17%
COc1cccc(C(=O)c2sc3nsc(SCc4ccc(F)cc4)c3c2N)c1 50.7%
N#CC(C#N)=CNc1c(F)cccc1Cl 48.9%
O=C1OC2(CCCCC2)OC1c1ccccc1 (configuration not stated) -9.78%
CN(C)c1ccc(C=Nc2ccc(S(N)(=O)=O)cc2)cc1 -3.85%
COC(=O)c1ccccc1NC(=S)NNC(=O)c1ccc([N+](=O)[O-])cc1 -4.53%
CCOC(=O)NN(C(=O)OCC)c1c(C)c(C)c(C)c(C)c1C 6.8%
OC(COc1ccc(F)cc1)(c1ccccc1)c1ccccc1 -25.6%

activation, active:
Cc1ccc(NC(C(=O)O)c2ccccc2)cc1 (configuration not stated) 81.5%
CC(C)(C)OC(=O)n1ccc2cc(Br)ccc21 111%
CC1(C)C=Cc2cc(-c3noc(-c4ccccc4)n3)ccc2O1 96.3%
O=C(NNC(=S)Nc1ccccc1Cl)c1ccc(OC(F)(F)F)cc1 91.2%
O=C(/C(=N\N=C\c1ccc2c(c1)OCO2)c1ccccc1)c1ccccc1 101%
COC(=O)CCN1CCc2cc(N=Nc3ccc(C(F)(F)F)cc3)ccc21 99.2%
NNC(=O)c1csc(COc2ccc(C3SCCS3)cc2)n1 83%
